Assay outcomes: PubChem, several laboratories
This is a sample that favours compounds with a hit; in the whole collection about 2.7% have one here.
HIF-2a block – HIF-2a inhibition. 786-0 RCC cells HIF-2a reporter, luciferase luminescence, overnight. inhibition, % at 18.8 µM. 360,000 tested, 0.72% active. AID 624352;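 active = inhibition of the luminescence signal of 40% or more relative to plate controls, in a single-dose primary screen at 18.75 µM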
KKLEB tox – CF airway cell cytotoxicity counter-screen; activity change (cytotoxicity), % at 5 µM; KKLEB CF airway cells viability, ATPlite luminescence, overnight; stronger effect = lower value; cells stimulated with P. aeruginosa culture filtrate; 360,000 tested, 0.36% active;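 active = corrected activity change at or below -50% at 5 µM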
Shn3 3UTR inh – Schnurri-3 reporter inhibition in Clone20 osteoblasts; inhibition, % at 12.5 µM; 360,000 tested, 0.52% active; Clone20 osteoblast Shn3 3'UTR firefly luciferase, 24 h; AID 588674;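 active = mean inhibition of at least 75% with every replicate also reaching 75%; inconclusive = mean inhibition at least 75% but some replicate below; inactive = mean inhibition below 75%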;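 also: 0% = median of neutral control wells and 100% = pilot-screen positive control compound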
CF NFkB block – cystic fibrosis NF-kB activation inhibition | AID 588850 | KKLEB NF-kB-GFP reporter, PAF-induced, GFP fluorescence overnight | inhibition, % at 5 µM | 360,000 tested, 0.86% active;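 active = at least 50% inhibition at 5 µM, scaled per plate between neutral and stimulator controls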;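 also: PAF is a Pseudomonas aeruginosa culture filtrate used as stimulus; plate controls were PAF-stimulated DMSO wells for no effect and unstimulated DMSO wells for full effect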
Peg3 prom inh-1 – reduces Peg3 promoter-driven luciferase expression in HeLa; HeLa PEG-Prom luciferase reporter, luminescence, overnight; inhibition, % at 20 µM; 360,000 tested, 1.7% active;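 active = inhibition of at least 50% at 20 µM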
TRPM1 prom inh – reduces MITF-dependent TRPM1 promoter luciferase signal | SK-MEL-5 TRPM1 promoter luciferase, 24 h | 330,000 tested, 0.83% active | inhibition, % at 12.5 µM | AID 488899;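 active = mean inhibition across replicates of 60% or more, whatever share of single replicates reaches that level; inconclusive = some that reach 60%, reason not given; inactive = mean inhibition across replicates below 60%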
Peg3 prom inh-2 – confirmation of Peg3 promoter inhibitors; shares compounds with Peg3 prom inh-1; HeLa PEG-Prom luciferase reporter, luminescence, overnight; inhibition, % at 20 µM; 1,300 tested, 84% active; AID 602417;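 active = at 20 µM dose, 40% or more inhibition averaged across four replicates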
CF NFkB conf – confirmation of cystic fibrosis induced NF-kB inhibitors; shares compounds with CF NFkB block; KKLEB CF airway cells, PAF-induced NF-kB-GFP fluorescence, overnight; inhibition, % at 5 µM; 1,300 tested, 64% active; in the data active = inhibition above about 40%;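 also: stimulus PAF is a Pseudomonas aeruginosa filtrate and not platelet activating factor; plate controls were DMSO wells with stimulus for no effect and unstimulated DMSO wells for full effect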
Mdm2 MdmX conf – confirmation of inhibitors of human Mdm2/MdmX interaction, set 2. AID 504601. shares compounds with HIF-2a block. 740 tested, 99% active. inhibition, % at 8 µM. SaOS-2 split-luciferase Mdm2/MdmX complementation, luminescence;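 active = mean inhibition of the luminescence signal across two replicates at or above 26 percent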
Target sequence (O15151 whole entry, looked up): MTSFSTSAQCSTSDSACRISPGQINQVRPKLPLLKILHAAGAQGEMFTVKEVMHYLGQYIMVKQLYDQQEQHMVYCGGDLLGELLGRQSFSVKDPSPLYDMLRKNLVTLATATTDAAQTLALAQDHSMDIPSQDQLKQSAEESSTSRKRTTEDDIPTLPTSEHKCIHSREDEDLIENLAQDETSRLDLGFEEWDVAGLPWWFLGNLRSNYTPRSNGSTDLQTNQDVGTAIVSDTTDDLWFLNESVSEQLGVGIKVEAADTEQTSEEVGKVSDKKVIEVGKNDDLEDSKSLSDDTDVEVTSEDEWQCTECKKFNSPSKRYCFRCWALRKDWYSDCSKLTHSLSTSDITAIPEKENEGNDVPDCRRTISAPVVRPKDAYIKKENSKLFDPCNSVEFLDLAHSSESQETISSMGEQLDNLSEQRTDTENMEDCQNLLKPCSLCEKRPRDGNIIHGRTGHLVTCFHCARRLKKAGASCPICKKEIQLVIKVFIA
Target sequence (Q00987 whole entry, looked up): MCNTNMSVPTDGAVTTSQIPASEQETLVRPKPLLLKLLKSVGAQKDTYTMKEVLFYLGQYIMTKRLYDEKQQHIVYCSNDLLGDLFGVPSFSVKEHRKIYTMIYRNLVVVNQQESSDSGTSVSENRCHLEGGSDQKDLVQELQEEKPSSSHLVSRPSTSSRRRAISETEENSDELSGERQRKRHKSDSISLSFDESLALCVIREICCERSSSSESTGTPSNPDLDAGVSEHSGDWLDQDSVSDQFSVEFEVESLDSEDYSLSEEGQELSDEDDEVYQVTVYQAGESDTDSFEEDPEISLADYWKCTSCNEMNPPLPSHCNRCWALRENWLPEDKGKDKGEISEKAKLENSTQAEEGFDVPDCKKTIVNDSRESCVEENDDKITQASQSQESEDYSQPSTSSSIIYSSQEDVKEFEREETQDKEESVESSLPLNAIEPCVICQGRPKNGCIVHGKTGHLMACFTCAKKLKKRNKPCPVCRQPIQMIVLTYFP
HIF-2a inh conf – HIF-2a inhibition, single concentration confirmation | shares compounds with HIF-2a block | 786-0 RCC cells, HIF-2a luciferase reporter luminescence, overnight | inhibition, % at 18.8 µM | 1,800 tested, 56% active;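 active = mean inhibition across four replicates of at least 40 percent at the single tested concentration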
HIF-1a cs – HIF-1a inhibition counter-screen for HIF-2a hits. AID 651589. shares compounds with HIF-2a block. MiaPaCa-2 HIF-1a luciferase reporter, desferoxamine, overnight. 1,800 tested, 72% active. inhibition, % at 18.8 µM;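 active = mean inhibition of the reporter signal across four replicates at the single tested dose of 50% or more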
The depositor's hits bear a star; ? = inconclusive; · = no result given.

SMILES | HIF-2a block | KKLEB tox | Shn3 3UTR inh | CF NFkB block | Peg3 prom inh-1 | TRPM1 prom inh | Peg3 prom inh-2 | HIF-2a inh conf | HIF-1a cs | others
CC(=NNC(=S)N1CCCCC1)c1cccc(C)n1 | -109.7 | 25.9 | 76.5 | -34.8 | -27.3 | 44.2 | · | · | ·
CCC1CN(C(=O)N2CCC(C(=O)NCc3cc(OC)c(OC)c(OC)c3)CC2)c2ccccc2O1 (centres undefined) | 9.2 | -6.0 | 2.3 | 3.5 | -88.9 | -2.8 | · | · | ·
C[C@H](CO)N1C[C@H](C)[C@@H](CN(C)S(C)(=O)=O)Oc2ccc(NC(=O)Cn3cnnn3)cc2C1=O | 1.6 | 0.6 | 10.8 | -1.0 | 1.9 | 0.8 | · | · | ·
O=C(O)c1cccc(N/N=C/c2cccs2)c1 | 82.0* | 5.5 | 66.3 | -27.3 | 82.8* | 76.9* | 68.1* | 85.8* | -4.9
N#Cc1ccccc1N1CCN(C(=O)c2ccc(NC(=O)c3ccc(Br)o3)cc2)CC1 | -4.1 | 26.0 | -17.8 | -15.3 | -13.1 | 0.4 | · | · | ·
C/C(=N\NC(=O)c1nnn(-c2nonc2N)c1-c1ccccc1)c1ccccc1O | 6.6 | -1.3 | 79.6 | 19.3 | 72.9* | 58.5 | 67.3* | · | · | Mdm2 MdmX conf=84.5*
CCCc1cnc(N2CCN(C(=O)c3ccccc3)CC2)nc1 | 6.7 | -3.7 | 6.1 | 7.0 | 21.5 | 0.0 | · | · | ·
CC1=C(C(=O)N2CCCCCC2)CC(CC(=O)NC(c2ccccc2)c2ccccc2)C(=O)N1Cc1ccccc1 (centres undefined) | -4.5 | 7.8 | -10.3 | -6.8 | 20.4 | · | · | · | ·
O=C1C(Cl)=C(Nc2ccc(O)cc2)C(=O)c2ccccc21 | 93.9* | -81.6* | 91.8* | 108.4* | 106.8* | 97.0* | 96.4* | · | · | Mdm2 MdmX conf=103.0*
COc1ccccc1-c1nc(C(=O)NCC2CCCO2)cc2c1[nH]c1ccccc12 (centres undefined) | 20.4 | 7.6 | -12.4 | -18.3 | 25.4 | · | · | · | ·
COc1ccc(OCc2cccc(C(=O)O)c2)cc1 | 92.5* | -5.0 | 93.6* | 0.5 | 96.2* | 96.7* | 90.5* | 97.0* | 7.0 | Mdm2 MdmX conf=93.0*
CS(=O)(=O)Nc1cccc(NC(=O)C2Cc3c(-c4ccccc4)ccnc3O2)c1 (centres undefined) | 46.8* | -0.9 | 69.2 | 1.2 | 51.3* | · | 56.7* | 22.0 | 85.2*
Cc1cc2c(c(/C=C/C(=O)c3ccccc3)c1)OC1(C=C2)Oc2ccccc2C(=O)N1C (centres undefined) | 79.8* | -23.1 | 93.0* | 61.8* | 80.0* | 39.7 | 99.3* | 61.9* | 105.0* | CF NFkB conf=-122.5
COc1cc(OC)cc(-c2oc(=O)c3cc(OC)c(OC)cc3c2C#CCCO)c1 | -1.8 | 6.8 | -0.8 | -34.0 | -3.8 | -1.7 | · | · | ·
O=C(O)c1ccc(N/N=C/c2ccc3nccnc3c2)cc1 | 91.1* | -15.3 | 79.9 | 21.3 | 99.0* | 99.4* | 95.5* | 95.5* | 83.1*
C(=NN1CCCCCC1)c1ccc2ccccc2n1 | 87.4* | -84.1* | 86.3* | 1.7 | 91.0* | 93.2* | 95.7* | 96.9* | 103.3*
Cc1ccccc1C(=O)NNS(=O)(=O)c1ccc(F)cc1 | 7.0 | -2.7 | -4.5 | -10.2 | 8.4 | · | · | · | ·
CNC[C@H](CC1CCCCC1)NC[C@H](Cc1ccccc1)NCCC12CC3CC(CC(C3)C1)C2 | 95.9* | -84.9* | 97.8* | 64.8* | 98.7* | 48.7 | 100.0* | 16.1 | 104.2* | Mdm2 MdmX conf=102.7*
COc1ccc(Nc2ncnc3ccc(Br)cc23)cc1OC | 21.8 | -11.4 | 10.7 | 47.6 | 6.7 | -15.8 | · | · | ·
CCOc1ccc(CNCCc2ccc(S(N)(=O)=O)cc2)cc1 | 6.2 | 16.4 | 2.0 | -13.7 | -0.9 | -12.6 | · | · | ·
C/C(=C\CNc1ncnc2nc[nH]c12)CO | 4.1 | 9.2 | 16.3 | 5.2 | -6.6 | -4.1 | · | · | ·
Cc1ccc(-n2cc(-c3ccccc3)c3c(N4CCOCC4)ncnc32)cc1 | 16.5 | -16.8 | -31.8 | 84.5* | 66.8* | 1.2 | 62.5* | · | · | CF NFkB conf=87.1*
CC(C)C[C@@H]1CC2=C(C(=O)OC(C)(C)O2)[C@H](c2ccc(Cl)cc2)O1 | -6.9 | · | · | · | · | · | · | · | ·
O=c1ccc2nc3ccccc3sc-2c1 | -41.4 | 7.8 | 10.0 | 32.1 | -89.2 | · | · | · | ·
C=CCNC(=O)c1cc2c(=O)n3ccccc3nc2s1 | -146.9 | 7.0 | -79.5 | -17.4 | -204.5 | -66.0 | · | · | ·
SMILES | HIF-2a block | KKLEB tox | Shn3 3UTR inh | CF NFkB block | Peg3 prom inh-1 | TRPM1 prom inh | Peg3 prom inh-2 | HIF-2a inh conf | HIF-1a cs | others
CN(N=Cc1ccccc1O)c1ccc2ccccc2n1 | -54.0 | -14.3 | -39.6 | 1.1 | -365.3 | · | · | · | ·
O=C1C=CC(=O)N1c1ccc(-c2nc3ccccc3o2)cc1 | -96.3 | -24.7 | 80.4 | 50.8* | 108.0* | · | 97.3* | · | · | CF NFkB conf=10.3
CCCCc1ccc(S(=O)(=O)NCCc2ccncc2)cc1 | 6.5 | -8.3 | 42.0 | 4.9 | 12.1 | 10.5 | · | · | ·
C=C1C(=O)[C@@]23[C@H](O)C[C@@H]4C(C)(C)CC[C@H](O)[C@]4(C)[C@@H]2C[C@H](O)[C@@H]1[C@H]3O | 40.7* | 20.4 | 96.7* | 67.8* | 43.4 | 42.3 | · | 36.5 | 90.8* | CF NFkB conf=55.9*
O=C(O)c1ccc2nc(-c3ccccc3)sc2c1 | 78.5* | 1.8 | 20.1 | 14.5 | 86.8* | -25.2 | 45.9* | 61.6* | 16.4
Cc1nc(Sc2nnnn2C)c2c3c(sc2n1)CCC3 | 55.5* | -3.2 | 25.0 | 51.8* | 55.3* | 86.9* | 29.0 | 28.3 | -8.8 | CF NFkB conf=33.5
O=C(O)c1ccc(N/N=C/c2ccc(OC(=O)c3cccc(Cl)c3)cc2)cc1 | 71.9* | -4.2 | 19.0 | -1.4 | 68.7* | 78.0* | 64.0* | 83.2* | 83.4*
C[C@@H](C(=O)Nc1ccc2c(c1)OCCO2)n1c(=O)[nH]c2ccccc2c1=O | 41.5* | -13.9 | 10.4 | 5.6 | 50.0* | 19.4 | 51.2* | 45.2* | 77.8*
Fc1ccc(-c2nnc(NC3=NCCCCC3)o2)cc1 | 67.3* | -9.7 | 58.4 | 5.6 | 81.5* | 61.8* | 56.8* | 75.4* | 66.2*
COc1cccc(/C=C2\SC(=S)N(CCC(=O)Nc3ccc(O)cc3)C2=O)c1 | -85.5 | 12.8 | -27.8 | 13.3 | -103.5 | -43.5 | · | · | ·
